# Inconclusive results are not listed. Entries that show only a call come without a potency. Calls of active or inactive are those of the source. Calls come from the whole dose curve; as a rule, active = well fitted cell-killing curve with a large enough effect in the repeat runs; inconclusive = weak or mixed curves, or effect the other way; inactive = flat fitted curve, though single readings scatter.
# Assays:
# [1] = cAMP Responsive Elements (CRE) small molecule antagonists, cell-based qHTS assay: qHTS cell viability counter screen (AID 2060913); conditions: CRE-bla HEK293T viability, CellTiter-Glo luminescence, 5 h; series mostly up to 92.4 µM; note: nearly all actives have a fitted effect of over 40% in size
# In short: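 Cytotoxicity read in the same wells as the CRE-bla HEK293T antagonist assay: after 3 h compound with 0.25 uM NKH477 final and 2 h beta-lactamase substrate, CellTiter-Glo luminescence measured.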
# [2] = cAMP Responsive Elements (CRE) small molecule agonists, cell-based qHTS assay: qHTS cell viability counter screen (AID 2060914); conditions: CRE-bla HEK293T viability, CellTiter-Glo luminescence, 5 h; series mostly up to 92.4 µM;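 note: viability read after 3 h of compound exposure; nearly all actives have a fitted effect of over 50% in size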
# In short: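 CRE-bla HEK293T cells in 10% dialyzed FBS medium were exposed to compounds for 3 h at 37C after 18 h plating. CellTiter-Glo was then added in the same wells, and luminescence was read after 30 min at room temperature.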
SMILES,Potency [1],Potency [2]
COc1ccccc1OCC(O)CO (stereo unspecified),inactive,inactive
O=C(O)c1cccc(C(F)(F)F)c1,inactive,inactive
O=C(OCC1CO1)C1CCCCC1C(=O)OCC1CO1 (stereo unspecified),inactive,inactive
